High-throughput results as filed in PubChem BioAssay.
TDP1 cell noCPT: qHTS for Inhibitors of human tyrosyl-DNA phosphodiesterase 1 (TDP1): qHTS in cells in absence of CPT; DT40 Tdp1-/- hTDP1 cells, no CPT, ATP luminescence, 48 h; Potency, µM (doses to about 46.2 µM), for inactives: at the highest dose activity change, negative = growth inhibition, actives largely listed as inhibitors; 420,000 compounds, 15% hits; further: potency means the concentration at half of the fitted maximal effect; on the % scale 0 is the no-effect control and ±100 the full control effect; nearly all actives have a fitted effect of over 55% in size
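Growth kinetics read by CellTiter-Glo luminescence after ≥48 hr at 37 °C. Cells: DT40 Tdp1-/- stably carrying human TDP1, 400 per well, compound exposure in the absence of CPT (DMSO vehicle).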
SW480 rereplic: A quantitative high throughput screen for small molecules that induce DNA re-replication in SW480 colon adenocarcinoma cells | SW480 DNA re-replication, Hoechst DNA content imaging, 48 h | Potency, µM (top dose mostly 46.1 µM), inactives show at the top dose re-replication activation, most hits filed as activators | 340,000 compounds, 1.8% hits | AID 624297, 2012; further: potency means the concentration at half of the fitted maximal effect; % of control where 0% means no effect; nearly all actives have a fitted effect of over 55% in size
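Image-based DNA-content assay: after two days of treatment, nuclei were labelled with the DNA dye Hoechst and imaged, and hits were compounds raising the count of nuclei showing high fluorescence intensity.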
TDP1 cell CPT: qHTS for Inhibitors of human tyrosyl-DNA phosphodiesterase 1 (TDP1): qHTS in cells in presence of CPT; chicken DT40 Tdp1-/-;hTDP1 cells + 20 nM CPT, ATP luminescence, 48 h; Potency, µM (doses to about 46.2 µM), inactives show at the highest dose activity change, negative = growth inhibition, actives largely listed as inhibitors; 420,000 compounds, 12% hits; further: potency means the concentration at half of the fitted maximal effect; on the % scale 0 is the no-effect control and ±100 the full control effect; nearly all actives have a fitted effect of over 55% in size
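Chicken DT40 Tdp1-/- cells complemented with human TDP1, 400 cells/well, exposed to compounds plus 20 nM camptothecin for at least 48 h at 37 C; viability read as ATP content by CellTiter-Glo luminescence.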
Chronic BCR inh: qHTS Assay to Find Inhibitors of Chronic Active B-Cell Receptor Signaling. 340,000 compounds, 0.05% hits. AID 493014, 2011. Potency, µM (titrated, usually from 46.1 µM), for the others: top-dose activity change, negative = inhibition, hits mostly inhibitors. ABC-DLBCL IkBa-CBG/CBR reporter, luminescence ratio, 4 h; active means well fitted inhibition curve with a large enough effect in the signal ratio, with a control signal flat, not every such curve was filed as active; inconclusive means small, poorly fitted or top-dose-only effect, or effect the other way, or a change in a side signal; the % refers to the signal ratio;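 further: potency means the concentration at half of the fitted maximal effect; plate controls were basal doxycycline-induced cells for no effect and cells given 10 µM MG132 for full effect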
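TMD8 ABC-DLBCL cells carrying doxycycline-inducible green luciferase fused to IkappaBalpha plus unfused red luciferase were exposed to compounds (up to 46 uM) for 4 hrs at 37C. Activity came from the overlap-corrected green/red luminescence ratio.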
MCF10A rereplic: A quantitative high throughput screen for small molecules that induce DNA re-replication in MCF 10a normal breast cells; MCF 10A DNA re-replication, Hoechst nuclear intensity, 48 h; AID 624296, 2012; 350,000 compounds, 2.9% hits; Potency, µM (titrated, usually from 46.1 µM), for inactives: at the highest dose activity, positive = re-replication, hits mostly activators; further: potency means the concentration at half of the fitted maximal effect; % of control where 0% means no effect; nearly all actives have a fitted effect of over 50% in size
IL-1B inflam inh: qHTS for Inhibitors of Inflammasome Signaling: IL-1-beta AlphaLISA Primary Screen; THP-1 LPS/ATP IL-1B secretion, AlphaLISA, 16 h; active compounds read low; activity change, % at 57.5 µM; 360,000 compounds, 4.7% hits; AID 743279, 2014; in the data active means activity change below about -50%; inconclusive means mostly about -30% to -49%; further: on the % scale 0 is the no-effect control and ±100 the full control effect
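THP-1 cells pretreated 1 hr with compounds (up to 57.5 uM final), then stimulated with LPS (250 ng/mL final) plus ATP (1.25 mM final); secreted IL-1B measured by AlphaLISA after 16 hr, decreased signal indicating inhibition.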
* marks the source's active call; other numbers are inactive results; ? = inconclusive; / = not tested or not shown; ! = not active in a repeat. Compounds with a hit are over-represented: about 19% of the library has one in this group of screens. Unless noted, the call rests on the fitted dose curve; in most records, active means well fitted curve in the direction sought with a large enough effect; inconclusive means small, poorly fitted or top-dose-only effect, or another doubt; inactive means no such curve, though single readings can be large; an effect the other way counts as inactive or inconclusive.

SMILES	TDP1 cell noCPT	SW480 rereplic	TDP1 cell CPT	Chronic BCR inh	MCF10A rereplic	IL-1B inflam inh
O=C(Nc1ccc(Oc2ccccc2)cc1)c1ccc2nc([C@@H]3O[C@H](CO)[C@H](O)[C@H](O)[C@H]3O)[nH]c2c1	6%	/	2%	/	/	52
Clc1ccc2c(N/N=C/c3ccccc3Br)ccnc2c1	2.9µM*	?	7.3µM*	2%	?	-98*
CN(C)Cc1ccccc1-c1cc(NC2CC2)ncn1	2%	/	-8%	/	/	/
O=C(CN1C(=O)CSc2ccc(S(=O)(=O)N3CCCCCC3)cc21)NCCc1ccccc1	23µM*	14%	?	/	?	-6
O=C(COC(=O)C12CC3CC(CC(Cl)(C3)C1)C2)Nc1ccccc1	0%	8%	-2%	?	-3%	6
Cc1cccc(NC(=O)COC(=O)CCc2c[nH]c3ccccc23)c1	-9%	-13%	?	-9%	3%	0
CC1CC(C)(C)CC2(C1)NC(=O)N(CC(=O)Nc1cc([N+](=O)[O-])ccc1F)C2=O (stereo unspecified)	10µM*	-10%	15µM*	-1%	16%	-1
Cc1cccc(NC(=O)CSc2nc3c(oc4ccccc43)c(=O)n2Cc2ccco2)c1	16µM*	/	23µM*	/	/	/
CCC(=O)N1c2ccccc2[C@@H](N(C(C)=O)c2ccccc2)C[C@H]1C	-24%	1%	-24%	?	?	-13
CC(=O)N1CCN(c2ccc(C(N)=O)cc2[N+](=O)[O-])CC1	-1%	1%	-10%	-5%	0%	46
O=S(=O)(c1cccc(Cn2nnc(-c3ccccc3)n2)c1)N1CCOCC1	21µM*	-9%	23µM*	-1%	6%	15
CCOc1ncccc1C(=O)NNC(=O)CSc1ccc(Cl)cc1	?	-13%	?	8%	-2%	-23
O=C(NCC(c1ccco1)N1CCN(c2ccccc2F)CC1)c1ccc2c(c1)OCO2 (stereo unspecified)	18µM*	70%	?	0%	5%	1
COc1ccc(N2CCN(CCCNC(=O)c3ccc(CS(=O)(=O)c4ccc(Cl)cc4)o3)CC2)cc1	21µM*	23%	?	-8%	?	-6
COc1ccccc1C1CCN(Cc2ccc3ccccc3c2)CC1	?	-1%	?	2%	?	-61*
O=C(Nc1ccc(F)cc1)C1CCN(S(=O)(=O)c2ccc3c(c2)CCCN3C(=O)C2CCC2)CC1	8.2µM*	/	18µM*	/	/	/
O=C(CN1C(=O)COc2ccc(S(=O)(=O)N3CCCCCC3)cc21)Nc1cccc(Cl)c1	21µM*	/	?	/	/	/
CC(C)Oc1ccc(C(=O)N2CCC(c3nc4ccccc4o3)CC2)cc1	18µM*	/	?	/	/	/
Cc1ccc(S(=O)(=O)N2CCN(c3nc(C)nc4sc(C)c(C)c34)CC2)cc1	/	/	/	-2%	/	/
Cc1cccc(OC(C)C(=O)Nc2ncn[nH]2)c1 (stereo unspecified)	6%	/	7%	1%	/	/
COc1ccc(OCC2c3cc(OC)c(OC)cc3CCN2C(=O)C(C)C)cc1 (stereo unspecified)	23µM*	5%	?	2%	0%	20
FC(F)(F)c1cnc(Sc2nc3nccc(-c4ccc(Cl)cc4)n3n2)c(Cl)c1	?	16µM*	?	7%	3.3µM*	?
O=C(NCc1cccnc1)C1C2C=CC(C2)C1C(=O)Nc1cccc(C(F)(F)F)c1 (stereo unspecified)	-10%	/	-22%	/	/	34
CCN(C(=O)C1CCN(S(=O)(=O)c2ccc3c(c2)CCCN3C(=O)C2CCC2)CC1)c1cccc(C)c1	18µM*	/	16µM*	/	/	/
COc1ccc(OCC(O)CNC(C)c2ccccc2)cc1 (stereo unspecified)	?	0%	?	1%	-4%	-12
SMILES	TDP1 cell noCPT	SW480 rereplic	TDP1 cell CPT	Chronic BCR inh	MCF10A rereplic	IL-1B inflam inh
CCc1c(C(C)S(=O)(=O)c2ccc(C)cc2)[nH]c(=O)n1-c1ccc(C)cc1 (stereo unspecified)	29µM*	-1%	?	?	-5%	-10
CNC(=O)[C@@H]1C[C@H](NC2CCCCCCC2)CN1Cc1cccc(OC)c1OC	-28%	/	?	/	/	/
COCCOC(=O)c1c(C)nc(SCC(=O)Nc2cccc3ccccc23)c(C#N)c1-c1ccco1	29µM*	1%	?	6%	13%	122
Cc1ccc(NC(=O)COc2ncnc3sccc23)cc1S(=O)(=O)N(C)C	-11%	2%	-15%	0%	?	0
Cc1c(Cl)cccc1NC(=S)NCC1COc2ccccc2O1 (stereo unspecified)	-29%	-9%	-22%	?	?	-68*
O=C1C(C2=NC(C(=O)O)C3C(=O)N(c4ccccc4)C(=O)C23)=C(O)c2ccccc21 (stereo unspecified)	-6%	0%	-3%	-1%	4%	10
O=C(c1cc(-c2ccc(Cl)cc2)on1)N1CCOCC1	0%	-5%	-27%	?	8%	-8
Cc1cccc(NC(=O)C(=O)NCC(c2cccnc2)N2CCN(Cc3ccccc3)CC2)c1 (stereo unspecified)	16µM*	/	23µM*	/	/	/
O=C(Nc1ccccc1N1CCCCC1)c1ccc(Cl)c([N+](=O)[O-])c1	18µM*	8%	?	4%	?	/
Cc1ccccc1Cn1c(=N)n(CC(=O)c2ccco2)c2ccccc21	16µM*	-2%	23µM*	?	-12%	-22
Cc1ccc(C(=O)Nc2ccc3oc(-c4cc(Br)ccc4Cl)nc3c2)cc1	?	/	23µM*	/	/	/
COc1ccc(-c2nc3ccccn3c2Nc2ccccc2C)cc1	?	/	11µM*	/	/	/
CC(=O)c1ccc(N2CCN(c3ccc(S(=O)(=O)NCCN(C)C)cc3[N+](=O)[O-])CC2)cc1	?	-2%	?	-17%	5%	9
O=C(CN1CCOCC1)Nc1ccc(F)cc1	-6%	-24%	-8%	?	-4%	9
CC12CCC3c4ccc(O)cc4CCC3C1CCC2=O (stereo unspecified)	0%	-87%	0%	?	2%	21
